# From the supplement of paper PMC12282887
# ± gives the standard deviation of the averaged measurements.
# Key:
# Assay in all cases: promoter activity interaction Z-score (Lux/OD deviation from empty-vector control); higher = stronger promoter induction by the compound
# [1] = tested on: E. coli BW25113 acrABp lux reporter
# Outline: (§1)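 In 384-well plates, 40 µl LB Lennox cultures of E. coli BW25113 with low-copy luxCDABE promoter reporters grew at 37°C. Optical density at 600 nm and light output were recorded every 30 min for 12 h, with windows of 0–8 h for wild type and 1–9 h for deletion strains, and wells under 10% of the median growth value were left out. Each value is a Z-transformed residual of growth-normalised luminescence fitted against a control.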
# [2] = tested on: E. coli BW25113 micFp lux reporter
# Outline: as §1
# [3] = tested on: E. coli BW25113 ompFp lux reporter
# Outline: as §1
# [4] = tested on: E. coli BW25113 robp lux reporter
# Outline: as §1
# [5] = tested on: E. coli BW25113 soxSp lux reporter
# Outline: as §1
# [6] = tested on: E. coli BW25113 tolCp lux reporter
# Outline: as §1
# [7] = 20.7 µg/ml, genetic background: wild type
# [8] = 20.7 µg/ml, genetic background: ΔmarA
# [9] = 20.7 µg/ml, genetic background: Δrob
# [10] = 20.7 µg/ml, genetic background: ΔsoxS
# [11] = 41.4 µg/ml, genetic background: wild type
# [12] = 41.4 µg/ml, genetic background: ΔmarA
# [13] = 41.4 µg/ml, genetic background: Δrob
# [14] = 41.4 µg/ml, genetic background: ΔsoxS
# [15] = 82.8 µg/ml, genetic background: wild type
# [16] = 82.8 µg/ml, genetic background: ΔmarA
# [17] = 82.8 µg/ml, genetic background: Δrob
# [18] = 82.8 µg/ml, genetic background: ΔsoxS
# [19] = 165.6 µg/ml, genetic background: wild type
# [20] = 165.6 µg/ml, genetic background: ΔmarA
# [21] = 165.6 µg/ml, genetic background: Δrob
# [22] = 165.6 µg/ml, genetic background: ΔsoxS
smiles,measurement,setting,value
CN(C)C(=N)NC(=N)N [Metformin],promoter activity interaction Z-score,[1]; [7],-0.326 ± 0.14
same,promoter activity interaction Z-score,[1]; [8],0.815 ± 0.45
same,promoter activity interaction Z-score,[1]; [9],-0.31 ± 0.23
same,promoter activity interaction Z-score,[1]; [10],-0.0221 ± 0.28
same,promoter activity interaction Z-score,[1]; [11],-0.0908 ± 0.043
same,promoter activity interaction Z-score,[1]; [12],0.174 ± 0.41
same,promoter activity interaction Z-score,[1]; [13],0.377 ± 0.017
same,promoter activity interaction Z-score,[1]; [14],-0.0209 ± 0.61
same,promoter activity interaction Z-score,[1]; [15],-0.145 ± 0.14
same,promoter activity interaction Z-score,[1]; [16],0.000785 ± 1.4
same,promoter activity interaction Z-score,[1]; [17],0.271 ± 0.043
same,promoter activity interaction Z-score,[1]; [18],-0.155 ± 0.2
same,promoter activity interaction Z-score,[1]; [19],-0.249 ± 0.13
same,promoter activity interaction Z-score,[1]; [20],0.575 ± 0.81
same,promoter activity interaction Z-score,[1]; [21],0.41 ± 0.17
same,promoter activity interaction Z-score,[1]; [22],0.11 ± 0.051
same,promoter activity interaction Z-score,[2]; [7],-0.368 ± 0.019
same,promoter activity interaction Z-score,[2]; [8],-0.0629 ± 0.04
same,promoter activity interaction Z-score,[2]; [9],-0.153 ± 0.082
same,promoter activity interaction Z-score,[2]; [10],-0.139 ± 0.14
same,promoter activity interaction Z-score,[2]; [11],-0.177 ± 0.23
same,promoter activity interaction Z-score,[2]; [12],-0.102 ± 0.12
same,promoter activity interaction Z-score,[2]; [13],-0.0244 ± 0.0094
same,promoter activity interaction Z-score,[2]; [14],-0.233 ± 0.015
same,promoter activity interaction Z-score,[2]; [15],-0.161 ± 0.16
same,promoter activity interaction Z-score,[2]; [16],-0.0653 ± 0.072
same,promoter activity interaction Z-score,[2]; [17],-0.0658 ± 0.068
same,promoter activity interaction Z-score,[2]; [18],-0.0678 ± 0.068
same,promoter activity interaction Z-score,[2]; [19],-0.544 ± 0.37
same,promoter activity interaction Z-score,[2]; [20],-0.151 ± 0.025
same,promoter activity interaction Z-score,[2]; [21],-0.0629 ± 0.08
same,promoter activity interaction Z-score,[2]; [22],-0.000873 ± 0.19
same,promoter activity interaction Z-score,[3]; [7],-0.191 ± 0.037
same,promoter activity interaction Z-score,[3]; [8],0.332 ± 0.047
same,promoter activity interaction Z-score,[3]; [9],-0.324 ± 0.2
same,promoter activity interaction Z-score,[3]; [10],-0.0538 ± 0.13
same,promoter activity interaction Z-score,[3]; [11],-0.037 ± 0.014
same,promoter activity interaction Z-score,[3]; [12],-0.125 ± 0.2
same,promoter activity interaction Z-score,[3]; [13],0.267 ± 0.2
same,promoter activity interaction Z-score,[3]; [14],0.0362 ± 0.37
same,promoter activity interaction Z-score,[3]; [15],0.036 ± 0.056
same,promoter activity interaction Z-score,[3]; [16],0.0389 ± 0.14
same,promoter activity interaction Z-score,[3]; [17],0.322 ± 0.37
same,promoter activity interaction Z-score,[3]; [18],0.0576 ± 0.088
same,promoter activity interaction Z-score,[3]; [19],-0.153 ± 0.11
same,promoter activity interaction Z-score,[3]; [20],0.766 ± 0.041
same,promoter activity interaction Z-score,[3]; [21],0.44 ± 0.62
same,promoter activity interaction Z-score,[3]; [22],0.813 ± 0.41
same,promoter activity interaction Z-score,[4]; [7],0.282 ± 0.18
same,promoter activity interaction Z-score,[4]; [8],0.497 ± 0.0053
same,promoter activity interaction Z-score,[4]; [9],-0.187 ± 0.91
same,promoter activity interaction Z-score,[4]; [10],0.397 ± 1.1
same,promoter activity interaction Z-score,[4]; [11],-0.109 ± 0.24
same,promoter activity interaction Z-score,[4]; [12],0.171 ± 0.31
same,promoter activity interaction Z-score,[4]; [13],0.416 ± 0.36
same,promoter activity interaction Z-score,[4]; [14],0.638 ± 1.1
same,promoter activity interaction Z-score,[4]; [15],0.336 ± 0.065
same,promoter activity interaction Z-score,[4]; [16],0.0784 ± 0.21
same,promoter activity interaction Z-score,[4]; [17],0.39 ± 0.41
same,promoter activity interaction Z-score,[4]; [18],0.405 ± 0.19
same,promoter activity interaction Z-score,[4]; [19],-0.305 ± 0.39
same,promoter activity interaction Z-score,[4]; [20],0.28 ± 0.035
same,promoter activity interaction Z-score,[4]; [21],0.519 ± 0.11
same,promoter activity interaction Z-score,[4]; [22],0.649 ± 0.18
same,promoter activity interaction Z-score,[5]; [7],-0.232 ± 0.14
same,promoter activity interaction Z-score,[5]; [8],0.132 ± 0.02
same,promoter activity interaction Z-score,[5]; [9],-0.07 ± 0.0035
same,promoter activity interaction Z-score,[5]; [10],0.26 ± 0.056
same,promoter activity interaction Z-score,[5]; [11],-0.046 ± 0.095
same,promoter activity interaction Z-score,[5]; [12],0.0673 ± 0.055
same,promoter activity interaction Z-score,[5]; [13],0.0305 ± 0.041
same,promoter activity interaction Z-score,[5]; [14],0.0287 ± 0.19
same,promoter activity interaction Z-score,[5]; [15],0.0138 ± 0.19
same,promoter activity interaction Z-score,[5]; [16],-0.0135 ± 0.017
same,promoter activity interaction Z-score,[5]; [17],0.0262 ± 0.22
same,promoter activity interaction Z-score,[5]; [18],-0.0818 ± 0.083
same,promoter activity interaction Z-score,[5]; [19],-0.199 ± 0.039
same,promoter activity interaction Z-score,[5]; [20],-0.0313 ± 0.093
same,promoter activity interaction Z-score,[5]; [21],-0.191 ± 0.24
same,promoter activity interaction Z-score,[5]; [22],0.0168 ± 0.089
same,promoter activity interaction Z-score,[6]; [7],-0.594 ± 0.2
same,promoter activity interaction Z-score,[6]; [8],1.15 ± 1.7
same,promoter activity interaction Z-score,[6]; [9],-0.505 ± 0.25
same,promoter activity interaction Z-score,[6]; [10],-0.306 ± 0.74
same,promoter activity interaction Z-score,[6]; [11],-0.0152 ± 1.1
same,promoter activity interaction Z-score,[6]; [12],-0.186 ± 1
same,promoter activity interaction Z-score,[6]; [13],0.0225 ± 0.69
same,promoter activity interaction Z-score,[6]; [14],-0.32 ± 0.57
same,promoter activity interaction Z-score,[6]; [15],0.0793 ± 0.27
same,promoter activity interaction Z-score,[6]; [16],0.276 ± 0.67
same,promoter activity interaction Z-score,[6]; [17],-0.546 ± 0.36
same,promoter activity interaction Z-score,[6]; [18],0.0771 ± 1.1
same,promoter activity interaction Z-score,[6]; [19],-0.144 ± 0.74
same,promoter activity interaction Z-score,[6]; [20],0.284 ± 1.1
same,promoter activity interaction Z-score,[6]; [21],-0.698 ± 0.026
same,promoter activity interaction Z-score,[6]; [22],0.3 ± 0.58
